Growth inhibition, inhibition and outcome data for ten molecules are collected here from PubChem BioAssay.

For some assays here: Measured potencies and affinities stand elsewhere. Active and inactive are the calls of the source. Unless noted, the rule behind the calls is not given here.

Assay [1] in a line: antimalarial activity against Dd2 strain (AID 2302;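 active = growth inhibition above 50% at the single 2 µM test dose, taken to imply half-maximal potency below 2 µM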;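 note: 0% = DMSO untreated growth and 100% = chloroquine plus artemisinin killed control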). Particulars: P. falciparum Dd2 in RBCs, LDH growth readout, 72 h; at 2 µM; hits give high values.
Assay [2] is described as follows: human hepatoma cell viability loss – ATP luminescence, cytotoxicity control for P. falciparum antimalarial project, primary screen (AID 2303;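 active = inhibition above 50%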;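 note: 0% = DMSO wells and 100% = digitonin-killed cells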). The note with it: HepG2 viability, 24-48 h, at 10 µM, hits give high values.
For assay [3], the target named is L-lactate dehydrogenase (Plasmodium falciparum (isolate CDC / Honduras)) (UniProt Q27743). Put plainly: PfLDH activity inhibition – cell lysate, 3D7 strain, counter-screen for P. falciparum growth inhibition project (AID 2304).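 Note: 0% = vehicle and 100% = reference inhibitor.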 The note with it: P. falciparum 3D7 crude extract, LDH APAD/NBT absorbance; at 2 µM; hits give high values. (In general: The purpose of a counterscreen is to sort out artefacts and off-target activity.)
Chain of L-lactate dehydrogenase (Plasmodium falciparum (isolate CDC / Honduras)) (Q27743 whole entry, looked up): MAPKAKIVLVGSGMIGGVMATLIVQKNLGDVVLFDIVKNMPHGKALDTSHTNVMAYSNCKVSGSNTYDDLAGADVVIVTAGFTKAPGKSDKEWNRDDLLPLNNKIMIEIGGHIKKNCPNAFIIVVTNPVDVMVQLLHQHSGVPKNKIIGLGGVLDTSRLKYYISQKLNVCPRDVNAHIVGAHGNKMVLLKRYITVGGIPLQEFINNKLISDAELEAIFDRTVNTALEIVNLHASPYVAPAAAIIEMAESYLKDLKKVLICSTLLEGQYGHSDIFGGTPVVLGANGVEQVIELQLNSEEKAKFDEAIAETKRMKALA

Assay [4] can be described thus: inhibition of 3D7 malaria parasite growth – strain 3D7 (AID 2306).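 Note: 0% = DMSO wells and 100% = chloroquine plus artemisinin control wells.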 Particulars: P. falciparum 3D7 erythrocytic growth, LDH absorbance, 72 h; at 2 µM; hits give high values.
Assay [5] concerns the target Calcium-dependent protein kinase 1 (Plasmodium falciparum (isolate 3D7)) (UniProt P62344). As to the kind of experiment: PfCDPK1 kinase inhibitors, biochemical, TCAMS library (AID 1159585; cut-off not given, nearly all actives have IC50 up to about 0.98 µM;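 note: inhibitors leave more ATP so luminescence rises with inhibition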). The note with it: recombinant PfCDPK1, Kinase-Glo ATP depletion luminescence. A general note: Kinase-Glo reads ATP consumption through a luciferase reaction.
In assay [6] the target is Plasmodium falciparum protein kinase 6 (PK6, PF3D7_1337100) (UniProt Q8IDW1). Put plainly: PfPK6 kinase inhibitors, biochemical, TCAMS library (AID 1159586). Particulars: recombinant PfPK6, Kinase-Glo ATP depletion luminescence.
Chain of Plasmodium falciparum protein kinase 6 (PK6, PF3D7_1337100) (Q8IDW1 1-305): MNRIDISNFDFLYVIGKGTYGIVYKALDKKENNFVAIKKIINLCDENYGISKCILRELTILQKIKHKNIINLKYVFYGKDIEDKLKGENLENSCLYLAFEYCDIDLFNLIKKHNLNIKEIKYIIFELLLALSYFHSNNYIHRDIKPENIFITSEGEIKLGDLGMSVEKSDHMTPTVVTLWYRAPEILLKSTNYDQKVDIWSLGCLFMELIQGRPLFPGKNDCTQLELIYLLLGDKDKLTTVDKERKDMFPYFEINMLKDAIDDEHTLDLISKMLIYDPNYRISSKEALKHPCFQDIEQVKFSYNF
The target of assay [7] is Protein kinase 7 (PK7), Plasmodium falciparum 3D7 (PF3D7_0213400) (UniProt Q7YTF7). As to the kind of experiment: inhibition of Plasmodium PK7 catalytic activity – biochemical, TCAMS antimalarial set, Kinase-Glo luminescence (AID 1159587). Particulars: recombinant PfPK7, Kinase-Glo ATP depletion luminescence.
Chain of Protein kinase 7 (PK7), Plasmodium falciparum 3D7 (PF3D7_0213400) (Q7YTF7 1-343): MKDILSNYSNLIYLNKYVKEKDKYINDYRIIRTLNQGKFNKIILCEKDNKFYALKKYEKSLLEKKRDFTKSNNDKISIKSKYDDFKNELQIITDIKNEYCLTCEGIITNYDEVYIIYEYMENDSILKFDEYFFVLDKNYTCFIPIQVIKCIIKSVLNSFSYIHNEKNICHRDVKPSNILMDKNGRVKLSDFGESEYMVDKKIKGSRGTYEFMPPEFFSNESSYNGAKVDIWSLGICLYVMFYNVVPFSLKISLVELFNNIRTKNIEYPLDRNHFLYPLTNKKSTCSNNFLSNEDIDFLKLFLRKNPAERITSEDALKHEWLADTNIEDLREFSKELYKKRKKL
Assay [8] concerns the target Calcium-dependent protein kinase 4 (Plasmodium falciparum (isolate 3D7)) (UniProt Q8IBS5). As to the kind of experiment: PfCDPK4 kinase inhibitors, biochemical, TCAMS library (AID 1159588; cut-off not given, nearly all actives have IC50 up to about 0.91 µM). The note with it: recombinant PfCDPK4, Kinase-Glo ATP depletion luminescence.

Chain of Calcium-dependent protein kinase 1 (Plasmodium falciparum (isolate 3D7)) (P62344 whole entry, looked up): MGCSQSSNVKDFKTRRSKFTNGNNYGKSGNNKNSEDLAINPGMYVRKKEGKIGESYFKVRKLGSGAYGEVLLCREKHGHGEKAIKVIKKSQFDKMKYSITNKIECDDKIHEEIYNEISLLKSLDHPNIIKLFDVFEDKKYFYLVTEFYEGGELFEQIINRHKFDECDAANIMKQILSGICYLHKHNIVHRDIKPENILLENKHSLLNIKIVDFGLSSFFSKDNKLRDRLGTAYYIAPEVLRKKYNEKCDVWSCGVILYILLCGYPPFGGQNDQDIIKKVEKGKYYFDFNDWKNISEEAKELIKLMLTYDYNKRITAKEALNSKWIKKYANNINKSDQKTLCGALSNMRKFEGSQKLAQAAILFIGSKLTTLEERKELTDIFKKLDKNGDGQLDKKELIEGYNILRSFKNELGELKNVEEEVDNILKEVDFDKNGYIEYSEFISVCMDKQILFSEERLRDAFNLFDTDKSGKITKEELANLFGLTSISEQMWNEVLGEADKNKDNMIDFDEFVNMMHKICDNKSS
Chain of Calcium-dependent protein kinase 4 (Plasmodium falciparum (isolate 3D7)) (Q8IBS5 whole entry, looked up): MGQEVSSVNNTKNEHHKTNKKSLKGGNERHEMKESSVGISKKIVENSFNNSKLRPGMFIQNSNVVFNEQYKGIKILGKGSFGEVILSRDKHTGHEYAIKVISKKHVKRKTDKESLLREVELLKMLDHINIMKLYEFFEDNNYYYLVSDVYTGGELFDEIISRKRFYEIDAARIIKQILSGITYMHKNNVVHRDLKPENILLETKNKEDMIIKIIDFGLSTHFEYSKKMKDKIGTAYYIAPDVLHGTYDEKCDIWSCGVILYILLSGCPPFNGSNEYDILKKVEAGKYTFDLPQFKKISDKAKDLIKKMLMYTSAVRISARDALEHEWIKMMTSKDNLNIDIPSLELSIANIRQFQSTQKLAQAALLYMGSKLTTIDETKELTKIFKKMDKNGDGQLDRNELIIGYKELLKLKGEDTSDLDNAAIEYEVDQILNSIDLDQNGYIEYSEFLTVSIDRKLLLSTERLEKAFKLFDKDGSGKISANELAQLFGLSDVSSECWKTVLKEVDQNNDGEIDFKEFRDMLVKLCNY

One may read the inhibition as the relative decrease from the control value, in per cent. On to `CNC(=O)c1cnc(Nc2ccc(N3CCN(C)CC3)cc2)nc1Nc1ccccc1OC`, for which the growth inhibition in assay [1] was 84% (active); in assay [4], 100% (active). The inhibition was 8% (inactive) in assay [2] and 2% (inactive) in assay [3]. Further, the outcome in assay [5], in assay [6], in assay [7] and in assay [8] was inactive.
`OCCNc1nc(Nc2ccccc2)nc2ccccc12`: the growth inhibition in assay [1] was 61% (active); in assay [4], 93% (active). Moreover, the inhibition in assay [2] and in assay [3] was 5% (inactive) in each case. The result in assay [5], in assay [6], in assay [7] and in assay [8] was inactive.
In the case of `COc1ccc(CNC(=O)c2cnc3cc(-c4c(C)noc4C)ccc3c2Nc2ccccc2C(C)(C)C)cc1`, the growth inhibition in assay [1] was 69% (active); in assay [4], 99% (active). The inhibition in assay [2] is 9% (inactive); in assay [3], 0% (inactive). In addition, the outcome in assay [5], in assay [6], in assay [7] and in assay [8] was inactive.
`CC(C)Sc1ccc(Cl)cc1CON1C(N)=NC(N)=NC1(C)C`: the figures for the growth inhibition in assay [1] and in assay [4] were 90% (active) and 93% (active), respectively. Also, the inhibition is 66% (active) in assay [2] and 6% (inactive) in assay [3]. For the same molecule, the result in assay [5], in assay [6], in assay [7] and in assay [8] was inactive.
As for `O=C(Nc1ccc([N+](=O)[O-])cc1O)Nc1ccccc1Oc1ccccc1`, the growth inhibition is 1% (inactive) in assay [1] and 92% (active) in assay [4]. In addition, the inhibition is 45% (inactive) in assay [2] and -8% (inactive) in assay [3]. For the same molecule, the result in assay [5], in assay [6], in assay [7] and in assay [8] was inactive.
In the case of `COc1ccc(-n2c(=O)c3c(n4c(SC(C)C)nnc24)-c2ccccc2CC32CCCCC2)cc1`, the results for the growth inhibition in assay [1] and in assay [4] were 15% (inactive) and 99% (active), respectively. For the same molecule, the inhibition in assay [2] is -3% (inactive); in assay [3], -1% (inactive). The result in assay [5], in assay [6], in assay [7] and in assay [8] was inactive.
For `CCOc1cc(C(=O)N[C@@H](Cc2ccccc2)[C@H](O)CNC(C)(C)c2cccc(OC)c2)cc(N2CCCS2(=O)=O)c1`, the growth inhibition in assay [1] and in assay [4] was 99% (active) each time. Besides, the results for the inhibition in assay [2] and in assay [3] were -5% (inactive) and -3% (inactive), respectively. Further, the outcome in assay [5], in assay [6], in assay [7] and in assay [8] was inactive.
As to `COc1ccc2nccc([C@@H](O)CN3CCC(NCC4COc5ccccc5O4)CC3)c2c1` (stereo not given in full), the growth inhibition was 94% (active) in assay [1] and 98% (active) in assay [4]. Also, the inhibition in assay [2] is 17% (inactive); in assay [3], 4% (inactive). The outcome in assay [5], in assay [6], in assay [7] and in assay [8] was inactive.
For `O=C(Cn1c(CCc2cccc(F)c2F)nc(=O)c2ccccc21)N(CCN1CCCCC1)Cc1ccc(-c2ccc(C(F)(F)F)cc2)cc1`, the values for the growth inhibition in assay [1] and in assay [4] were 89% (active) and 101% (active), respectively. Also, the values for the inhibition in assay [2] and in assay [3] were 32% (inactive) and 4% (inactive), respectively. For the same molecule, the outcome in assay [5], in assay [6], in assay [7] and in assay [8] was inactive.
Turning to `CCOc1cc(O)c(-c2nc(N)ncc2-c2ccc3c(c2)OCCO3)cc1CC`, the growth inhibition was 68% (active) in assay [1] and 99% (active) in assay [4]. Moreover, the inhibition in assay [2] is -5% (inactive); in assay [3], -1% (inactive). The result in assay [5], in assay [6], in assay [7] and in assay [8] was inactive.
